Test results reported in paper PMC5540273 (PLoS ONE, 2017).

What was measured:
Details in all cases: concentration: 1 μM, replicates: in singlicate; n = 1
[1] = system: CSNK1A1
[2] = system: CSNK1D
[3] = system: CSNK1E
[4] = system: CSNK1G1
[5] = system: CSNK1G2
[6] = system: CSNK1G3
[7] = system: CSNK2A1
[8] = system: CSNK2A2
[9] = system: T1, CTK
T1 construct: gene MATK

[10] = system: DAPK1
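Also: KINOMEscan kinase panel screen.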

SMILES | %Inh [1] [%] | %Inh [2] [%] | %Inh [3] [%] | %Inh [4] [%] | %Inh [5] [%] | %Inh [6] [%] | %Inh [7] [%] | %Inh [8] [%] | %Inh [9] [%] | %Inh [10] [%]
CC(=O)Nc1nc2cnc(Nc3cc(NC(=O)c4cccc(CCC#N)c4)ccc3C)nc2s1 | 23 | 3 | 0 | 2 | 7 | 0 | 0 | 9 | 0 | 0
CS(=O)(=O)c1ccc(-c2c(-c3ncn[nH]3)sc(N3CCOCC3)c2C#N)cc1 | 48 | 0 | 4 | 1 | 0 | 0 | 0 | 24 | 26 | 5
Cc1cc(-c2ccc3c(c2)CC[C@@H](N[C@@H](C)c2ccccc2)C3)cnc1N.Cl [GW412617] | 6 | 35 | 12 | 11 | 0 | 8 | 2 | 10 | 13 | 10
O=C(Nc1n[nH]c2nc(-c3nccs3)c(Br)cc12)C1CCCC1 [SB-742609] | 25 | 42 | 11 | 0 | 0 | 22 | 0 | 0 | 0 | 0
CCn1c(-c2cccnc2O)nc2cnccc21 [SB-736715] | 16 | 0 | 0 | 0 | 0 | 0 | 0 | 0 | 3 | 0
Cc1cccc(-c2nc(Nc3cccc(C(N)=O)c3)c3ccccc3n2)n1 [GW876019] | 37 | 8 | 15 | 0 | 0 | 18 | 30 | 19 | 13 | 15
COc1cccc(NC(=O)NC2CCN(c3ccnc(Nc4ccc(F)cc4)n3)C2)c1 (stereo not shown) [GSK1379721] | 0 | 0 | 37 | 9 | 0 | 27 | 0 | 10 | 0 | 10
O=S(=O)(c1ccc(-c2ccnc3[nH]ccc23)cc1)N1CCCC1 [GSK846226] | 0 | 7 | 41 | 5 | 0 | 37 | 4 | 6 | 0 | 58
Cl.c1ccc(-c2n[nH]cc2-c2ccnc(-c3ccc(CN4CCOCC4)cc3)c2)nc1 [GW776245] | 61 | 58 | 37 | 16 | 36 | 0 | 0 | 0 | 0 | 13
COc1ccc(CNC(=O)NC2CCN(c3ccnc(Nc4cc(OC)c(OC)c(OC)c4)n3)C2)cc1 (stereo not shown) [GSK1379748] | 0 | 0 | 14 | 0 | 0 | 23 | 6 | 9 | 0 | 0
O=C(Nc1ccccc1)Nc1cccc(Oc2ccc3nccn3n2)c1 | 0 | 0 | 0 | 0 | 0 | 2 | 0 | 0 | 0 | 10
Cc1cccc(-c2nc(C)cc(Nc3ccncc3)n2)n1 [GSK257997] | 0 | 43 | 42 | 13 | 0 | 10 | 2 | 22 | 0 | 9
Cc1ccc(NC(=O)Nc2cc(C(C)(C)C)nn2-c2ccccc2)cc1 [GSK1014915] | 0 | 13 | 0 | 0 | 0 | 25 | 13 | 0 | 18 | 6
Cc1cc(NCC(c2ccccc2)c2ccccc2)nc(NCc2ccc(C(F)(F)F)cc2)n1 [GW497681] | 0 | 0 | 34 | 0 | 0 | 22 | 0 | 0 | 0 | 2
COc1cc2ncn(-c3cc(OCC4CCCO4)c(C(N)=O)s3)c2cc1OC (stereo not shown) [GSK204607] | 0 | 8 | 17 | 1 | 0 | 26 | 8 | 9 | 0 | 29
O=C(Nc1ccc2c(c1)OCO2)NC1CCN(c2ccnc(Nc3ccc(F)cc3)n2)C1 (stereo not shown) [GSK1379724] | 0 | 21 | 0 | 0 | 0 | 8 | 0 | 0 | 0 | 0
